Screens as filed in PubChem BioAssay.
This is a sample that favours compounds with a hit; in the whole collection about 4.3% have one here.
MCF10A rereplic: DNA re-replication induction in MCF 10a cells. hit rate 2.9% among 350,000. AID 624296. Potency, µM (titrated, usually from 46.1 µM), inactives show at the top dose activity, positive = re-replication, actives largely listed as activators. MCF 10A DNA re-replication, Hoechst nuclear intensity, 48 h; also: potency is read from the fitted curve at half-maximal effect; % of control where 0% means no effect; nearly all actives have a fitted effect of over 50% in size
SW480 rerep: DNA re-replication induction in SW480 cells; SW480 DNA re-replication, Hoechst DNA content imaging, 48 h; Potency, µM (series often up to 46.1 µM), inactives show top-dose re-replication activation, actives largely listed as activators; hit rate 1.8% among 340,000; AID 624297; also: potency is read from the fitted curve at half-maximal effect; % of control where 0% means no effect; nearly all actives have a fitted effect of over 55% in size
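Per well, 250 cells were exposed to pinned compound for 48 hr. Nuclear DNA was visualised with Hoechst (40 min, 37 C) and total object intensity recorded by fluorescence scanning.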
Giardia killer: Giardia lamblia killing. activity change, % at 7.66 µM, hits read low. hit rate 0.15% among 340,000. AID 540267. Giardia lamblia trophozoite viability; in the data active = activity change below about -80%; inconclusive = between about -30% and that limit;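 also: parasites exposed to compound for two days anaerobically before the ATP read; % is scaled to controls: 0 for no effect and ±100 for the full control effect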
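Viability, read as ATP luminescence: trophozoites at 100 cells/well, compound added, 48 hrs anaerobic at 37 deg C, then 15-30 min room-temperature development before reading.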
uPA surface inh: blocks generation of uPA at the cell surface; Potency, µM (top dose mostly 38.3 µM), without a hit: at the highest dose activity change, negative = inhibition, actives largely listed as inhibitors; hit rate 0.31% among 330,000; cell surface uPA generation assay, qHTS; active = well fitted inhibition curve with a large enough effect; inconclusive = small, poorly fitted or top-dose-only effect; inactive = no such curve, though single readings can be large or run the other way; tested in mouse RAW 264.7 cells; also: potency is read from the fitted curve at half-maximal effect; % is scaled to controls: 0 for no effect and ±100 for the full control effect; nearly all actives have a fitted effect of over 55% in size
Numbers without * were called inactive; ? = inconclusive; / = no result given; [ ] = remark or other dose. Unless noted, calls follow the shape of the dose curve; as a rule, active = well fitted activation curve with a large enough effect; inconclusive = small, poorly fitted or top-dose-only effect; inactive = no such curve, though single readings can be large or run the other way.

SMILES | MCF10A rereplic | SW480 rerep | Giardia killer | uPA surface inh
Cc1n[nH]c(=S)n1/N=C/c1ccc(OCc2ccc(Cl)cc2)cc1 | 12% | -10% | -11 | 0%
CCN1C(=O)N/C(=C/c2ccc(C)o2)C1=O | ? | ? | -7 | -9%
CCOc1ccc2c(c1)OC(c1ccccc1)(C(F)(F)F)NC2=O (stereo unspecified) | 12% | -1% | -12 | -8%
CN(CC1CCOCC1)C(=O)c1ccc2nc(Cc3cccc(Cl)c3)oc2c1 | 18µM* | 10% | 11 | 10%
COc1cc(OC)c(-c2oc3ccccc3c(=O)c2O)c(OC)c1 | ? | 16µM* | -8 | -7%
Cc1cc(C(F)(F)F)c(C#N)c(=O)[nH]1 | -1% | -1% | -3 | 1%
O=C(CCCOc1ccc(Cl)cc1Cl)N/N=C/c1ccccc1O | ? | ? | 7 | -9%
C=C1C(=O)O[C@@H]2[C@H]1CC[C@H](C)[C@]1(O)CCC(=O)[C@@]21C | 23µM* | ? | -22 | ?
NC(=O)C1Cc2ccccc2CN1C(=O)c1nn(Cc2ccccc2)c(=O)c2ccccc12 (stereo unspecified) | -1% | 1% | 2 | 7%
Cc1ccc(CNCCCn2cnc(C(=O)Nc3ccc(C)c(C)c3)n2)o1 | -8% | 1% | -8 | ?
COc1ccc(-c2nc(NC(C)=O)sc2-c2ccccc2)cc1 | 23µM* | ? | 6 | 1%
CCN1CCCC1CNC(=O)C(=O)NC (stereo unspecified) | 22% | -9% | 11 | 5%
Cc1ccc(C(=O)c2cc([N+](=O)[O-])ccc2N2CCOCC2)c(C)c1 | 0.92µM* | 0.13µM* | -13 | -10%
Cc1c(NC(=O)CSc2nnc3c4ccccc4n(CCc4ccccc4)c3n2)c(=O)n(-c2ccccc2)n1C | 8.2µM* | ? | -2 | -10%
C/C(CC(=O)Nc1ccc(OCc2ccccc2)cc1)=N\NC(=O)C(=O)Nc1cccc(C)c1 | 15µM* | -60% | 5 | 8%
O=C(CCCCCn1c(=S)[nH]c2cc3c(cc2c1=O)OCO3)N1CCN(Cc2ccccc2)CC1 | 21µM* | ? | 30 | 2%
CCN1CCN(c2nc(Nc3cccc(OC)c3)nc(N)c2[N+](=O)[O-])CC1 | 28% | 16µM* | 20 | ?
COc1nc(N)nc(NC(=O)c2cccs2)c1N=O | 21µM* | 5.2µM* | 4 | -5%
CCOC(=O)/C(C#N)=C/c1cccc([N+](=O)[O-])c1 | 1% | 2% | 1 | -4%
COC(=O)c1sc(N2C(=O)C(O)=C(C(=O)c3ccc(C)o3)C2c2ccco2)nc1C (stereo unspecified) | 3% | -10% | -2 | 1%
CC(C)CNS(=O)(=O)c1ccc(CCC(=O)Nc2cc(Cl)ccc2Oc2ccccc2)cc1 | 16% | 7.3µM* | 8 | 1%
O=c1c(Cl)c(Cl)cnn1Cc1ccc(F)cc1 | 3.7µM* | 6.5µM* | 9 | ?
COc1cc2c(-c3ccc(O)cc3)nc3c(c(C)nn3-c3ccccc3)c2cc1OC | 15µM* | ? | 6 | 25%
Cc1cc(-c2c(C)[nH]n(-c3ccccc3)c2=O)n[nH]1 | ? | ? | 8 | 5%
CCc1cccc2c(C(=O)COC(=O)c3c(C)noc3C)c[nH]c12 | 23µM* | ? | -8 | -38%
SMILES | MCF10A rereplic | SW480 rerep | Giardia killer | uPA surface inh
O=C1NC(=S)S/C1=C\c1ccc(SCc2ccccc2)o1 | 3.7µM* | ? | -12 | -6%
CC(C)(C)c1cccc(S(=O)(=O)N2CCN(c3nc(-c4cccs4)nc4ccccc34)CC2)c1 | / | / | 8 | /
CCCOc1ccc(/C(O)=C2\C(=O)C(=O)N(c3ccccn3)C2c2ccccc2F)cc1C (stereo unspecified) | ? | 21% | -14 | 2%
O=c1cnc2ccccc2n1Cc1ccc(Br)cc1 | 14% | -2% | -13 | -2%
CCN(CC)CCCNC(=O)c1sc2ncn(CC(=O)Nc3ccc(C)c(Cl)c3)c(=O)c2c1C | -7% | 18µM* | 9 | ?
CCC(=O)Nc1cc(SCCO)cc([N+](=O)[O-])c1 | 6% | 4% | 7 | 5%
O=C(/C=C/c1ccccc1)N1CCN(c2c(Cl)cccc2[N+](=O)[O-])CC1 | 26µM* | 26% | -3 | ?
O=C(NCc1ccc(Cl)cc1)C1=Cc2cc(Cl)ccc2OC1 | 11% | 2% | -9 | 4%
CCOc1nc(SCCOc2ccc(C)cc2)nc(N(C)C)n1 | -17% | -15% | -1 | 2%
CC12CCC=CC1C(c1ccc(F)c(Br)c1)N(Cc1ccccc1)C2=O (stereo unspecified) | / | / | -7 | /
COc1cc(-c2nn3c(-c4cc(-c5ccccc5)n[nH]4)nnc3s2)cc(OC)c1OC | / | / | -9 | /
